# ELG1 repair inh: blocks ELG1-dependent DNA repair in HEK293T cells; HEK293T ELG1-luciferase reporter, luminescence, 16 h; DNA damage induced by 5-fluorouridine; Potency, µM (top dose mostly 46.1 µM), without a hit: at the top dose activity change, negative = inhibition, usual class: inhibitors; hit rate 2.3% among 330,000; AID 504467; further: potency means the concentration at half of the fitted maximal effect; on the % scale 0 is the no-effect control and ±100 the full control effect; nearly all actives have a fitted effect of over 55% in size
#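 Reporter activity after DNA damage by 5-fluorouridine is monitored. Compound-treated cells incubate 16 hr at 37 °C, then ONE-Glo is added for 30 min before luminescence reading.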
# TRPV1 PAM: human TRPV1 potentiation | TRPV1-expressing cells, Fluo-8 calcium influx, capsaicin EC20 potentiation | potentiation, % at 8.33 µM | hit rate 0.02% among 320,000 | AID 540277; in the data active means potentiation above about 80%; inconclusive means between about 30% and that limit; further: 0% is about no effect
# Target sequence (Q8NER1 whole entry, looked up): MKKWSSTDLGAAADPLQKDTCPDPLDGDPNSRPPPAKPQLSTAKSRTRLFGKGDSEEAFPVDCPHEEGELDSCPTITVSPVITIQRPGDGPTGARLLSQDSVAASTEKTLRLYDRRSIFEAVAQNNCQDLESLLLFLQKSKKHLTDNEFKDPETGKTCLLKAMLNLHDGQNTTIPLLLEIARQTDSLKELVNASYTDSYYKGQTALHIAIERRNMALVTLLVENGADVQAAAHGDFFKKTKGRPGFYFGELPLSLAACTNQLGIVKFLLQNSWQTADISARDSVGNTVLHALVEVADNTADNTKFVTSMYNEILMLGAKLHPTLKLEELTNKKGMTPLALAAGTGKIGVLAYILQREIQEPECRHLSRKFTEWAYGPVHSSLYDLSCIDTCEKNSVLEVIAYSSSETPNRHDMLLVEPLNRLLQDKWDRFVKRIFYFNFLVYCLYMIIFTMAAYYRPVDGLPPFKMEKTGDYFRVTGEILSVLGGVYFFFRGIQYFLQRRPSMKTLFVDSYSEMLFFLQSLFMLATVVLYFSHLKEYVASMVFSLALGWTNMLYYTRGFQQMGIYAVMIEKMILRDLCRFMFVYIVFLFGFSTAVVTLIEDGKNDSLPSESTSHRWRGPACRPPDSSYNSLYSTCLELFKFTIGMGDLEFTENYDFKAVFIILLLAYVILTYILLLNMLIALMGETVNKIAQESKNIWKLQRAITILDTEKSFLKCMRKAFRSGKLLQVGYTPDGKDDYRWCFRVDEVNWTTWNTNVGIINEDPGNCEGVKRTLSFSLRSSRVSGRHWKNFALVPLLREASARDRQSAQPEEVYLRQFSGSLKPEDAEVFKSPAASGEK
#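 TRPV1-expressing cells were cultured overnight at 35.5C and loaded with Fluo-8 calcium dye for 40 to 90 min at room temperature. After a 10 s baseline, compound was added and calcium influx was read kinetically for 3 min (ex 480/em 520 nm).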
# Giardia killer: Giardia lamblia killing; Giardia lamblia trophozoite viability; hit rate 0.15% among 340,000; activity change, % at 7.66 µM, hits read low; AID 540267; in the data active means activity change below about -80%; inconclusive means between about -30% and that limit;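 further: parasites exposed to compound for two days anaerobically before the ATP read; on the % scale 0 is the no-effect control and ±100 the full control effect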
#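 Killing of trophozoites was scored by loss of ATP luminescence after a 48 hrs anaerobic exposure to compounds at 37 deg C, using 100 cells per well.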
# TRPV1 ag: activates the human vanilloid receptor TRPV1; TRPV1-expressing cells, Fluo-8 calcium influx, agonist mode; activation, % at 8.33 µM; hit rate 0.19% among 320,000; in the data active means activation above about 80%; inconclusive means between about 30% and that limit; further: 0% is about no effect
#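 Fluo-8 calcium influx in TRPV1-expressing cells, kinetic read (ex 480/em 520 nm). Compound added and read 3 min for agonist activity, followed by capsaicin at EC20 final and 2 min further read for enhancement.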
# FUS suppressor: FUS proteinopathy suppression in yeast | S. cerevisiae FUS-expressing, growth rescue, OD600, 24 h | Potency, µM (series often up to 76.6 µM), hits mostly activators | hit rate 0.24% among 390,000;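 further: potency means the concentration at half of the fitted maximal effect; plate controls were DMSO vehicle for no effect and reference control for full effect; nearly all actives have a fitted effect of over 55% in size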
#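 FUS-expressing yeast, raffinose-pregrown, induced in 2% galactose minimal medium at OD 0.005; compounds in a dilution series, 24hr at 30C. Growth restoration read as absorbance at 600 nm. CP55940 positive control, DMSO negative.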
# Numbers without * were called inactive; i = inactive; ? = inconclusive; . = no result given. A selection: hits, their analogues and other compounds. The true share with any hit is near 2.3%. Unless noted, the call rests on the fitted dose curve; in most records, active means well fitted curve in the direction sought with a large enough effect; inconclusive means small, poorly fitted or top-dose-only effect, or another doubt; inactive means no such curve, though single readings can be large; an effect the other way counts as inactive or inconclusive.
SMILES,ELG1 repair inh,TRPV1 PAM,Giardia killer,TRPV1 ag,FUS suppressor
CCOc1ccc(NC(=O)c2cc3c(C)nc4ccccc4c3o2)cc1,8.2µM*,11,-14,-6,i
CCN(CC)CCCNc1cc(-c2ccccc2)nc(C)n1,.,.,.,.,i
Cc1nn2c(NCc3ccccn3)cc(C(C)(C)C)nc2c1-c1ccccc1,?,-11,33,?,?
COc1ccccc1N1CCN(C(=O)CCCCCn2c(=S)[nH]c3cc4c(cc3c2=O)OCO4)CC1,.,.,.,.,i
O=C(c1cccc([N+](=O)[O-])c1)N1CCN(CCc2ccncc2)CC1,.,.,.,.,i
CCOc1ccc(C(C)NC(=S)NC2CCCCC2)cc1 (configuration not stated),?,8,-14,?,i
COCC(C)NC(=O)c1ccc2nc(-c3ccccc3)c(-c3ccccc3)nc2c1 (configuration not stated),?,-24,-13,?,i
C[C@H](CO)N1C[C@H](C)[C@@H](CN(C)S(=O)(=O)c2cccs2)Oc2ccc(NS(=O)(=O)c3ccc(F)cc3)cc2C1=O,6.5µM*,.,6,.,i
COc1cc2oc(=O)cc(-c3ccc(-c4ccc(CO)cc4)cc3)c2c(OC)c1OC,5.8µM*,.,-15,.,i
CSCC[C@@H](C(=O)NCCCCCCCCCCC(=O)N1CCN(C(=O)OC(C)(C)C)CC1)n1cc(CCO)nn1,18µM*,-12,?,18,i
Cc1nc(SCc2nc3ccccc3[nH]2)c2oc3cc(Br)ccc3c2n1,18µM*,.,0,.,?
Cc1ccc(OCCSc2nc3ccccc3n2CC(=O)O)cc1C,10%,95*,?,-2,i
COc1cccc(CNC(=O)CSc2ncc3c(n2)-c2cc(Cl)ccc2N(C)S3(=O)=O)c1,.,.,.,.,i
Cc1nc2ccn(Cc3ccccc3)c(=O)c2cc1C(=O)NCc1ccccc1F,.,.,.,.,i
COc1ccc(C(=O)NCC2(N3CCN(C)CC3)CCCCC2)cc1,.,.,.,.,i
Cc1ccc(NC(=O)CSc2nnc(-c3ccccc3F)n2-c2ccccc2)c(C)c1,.,.,.,.,i
CCCNC(=O)C1(C)CCCN(C(=O)c2cccc(C(F)(F)F)c2)C1 (configuration not stated),.,.,.,.,i
Cc1ccc2nc(NC(=O)C3CCN(S(=O)(=O)c4cccc5nsnc45)CC3)sc2c1,16µM*,0,-5,1,.
O=C1c2cccc3cccc(c23)C(=O)N1CC1CCN(S(=O)(=O)c2ccccc2)CC1,.,.,-12,.,i
CC(C)CC(=O)OCc1cc(=O)n2nc(C3CCCCC3)sc2n1,.,.,.,.,i
COC(=O)c1c(C)[nH]c(C(=O)OCC(=O)c2c(N)n(CC(C)C)c(=O)n(C)c2=O)c1C,16µM*,.,4,.,?
Cc1ccc(/C(=N\O)c2oc3c(C)c4oc(=O)cc(C)c4cc3c2C)cc1,21µM*,-33,-21,0,i
COc1ccc(/C=C/C(=O)Nc2nc(-c3cccs3)ns2)cc1OC,.,.,.,.,i
COc1ccc(CCNC(=O)c2ccccc2NC(=O)c2ccco2)cc1OC,18µM*,4,6,-2,i
CCOc1ccc(NC(=O)CN2CCN(C3c4ccccc4-c4ccccc43)CC2)cc1,13µM*,6,-8,-2,i
SMILES,ELG1 repair inh,TRPV1 PAM,Giardia killer,TRPV1 ag,FUS suppressor
Cn1cc([N+](=O)[O-])c(C(=O)Nc2cc(Oc3cccnc3)cc([N+](=O)[O-])c2)n1,3.2µM*,28,5,1,i
Cc1cc2[nH]c3c4ccccc4nc(C)c3c2cc1C,.,.,-25,.,i
O=C(O)c1ccc(CS(=O)c2cccc(C(F)(F)F)c2)o1 (configuration not stated),10µM*,-6,-19,18,i
COc1ccc(C(=O)c2cn(Cc3cccc(C)c3)c3cc4c(cc3c2=O)OCO4)cc1,.,.,.,.,i
CCOC(=O)N1CCC(NC(=O)c2cc3cc4cc(OC)ccc4nc3o2)CC1,23µM*,12,-5,1,i
Cn1c(=O)oc2cc(S(=O)(=O)N3CCCC(C(=O)NC4CCCc5ccccc54)C3)ccc21 (configuration not stated),2.9µM*,?,-22,-6,i
COc1cccc(-c2cc3nc(-c4ccccc4)cc(N4CCCC(O)C4)n3n2)c1 (configuration not stated),16µM*,-6,8,11,i
CC(C)OC(=O)c1c(NC(=O)c2cccc(C(F)(F)F)c2)sc2c1CCCC2,.,.,.,.,i
CCN1CCN(c2ccc(S(=O)(=O)N3CCOCC3)cc2NC(=O)c2cc(Cl)nc3ccccc23)CC1,19%,2,-25,1,i
O=C1NC(=S)S/C1=C\C=C\c1ccc([N+](=O)[O-])o1,?,8,-86*,-2,i
COc1cccc(C(=O)Oc2c(CN3CCOCC3)cc(Cl)c3cccnc23)c1,18µM*,-9,-1,19,i
CCOc1ccccc1C(=O)Nc1ccc(S(=O)(=O)Nc2onc(C)c2C)cc1,.,.,.,.,i
COC(=O)c1[nH]c2cc(C)ccc2c1NC(=O)CN1CCN(c2ccccc2OC)CC1,21µM*,2,11,?,i
Cc1cccc(CNC(=O)Cn2ccc3cc(S(=O)(=O)N4CCC(C)CC4)ccc32)c1,.,.,.,.,i
O=C(CCS(=O)(=O)c1cc(Br)cc2c1N(C(=O)C1CC1)CC2)NCc1ccc(Cl)cc1,.,.,.,.,28µM*
Cc1nc2ccccc2c2oc(C(=O)N3CCC(C)CC3)cc12,?,-26,-2,21,i
Cc1cc(C(=O)NNC(=S)NC(=O)/C=C/c2ccccc2Cl)n[nH]1,20%,1,6,-2,13µM*
CSCCC(NS(=O)(=O)c1ccc2c(c1)OCCO2)C(=O)N(C)Cc1ccc(C)cc1 (configuration not stated),-22%,10,11,14,i

# Compound activity deposited in PubChem BioAssay by National Center for Advancing Translational Sciences (NCATS).
